# Only a sample is shown.
# aSyn 5UTR act: Activators via SNCA 5'UTR binding, MLPCN; 300,000 compounds, 7.1% hits; activity score, % (tested at 7.5 µM), hits read low; alpha-synuclein 5'UTR reporter, activators screen; in the data active means activity score below about -60%
# Active calls of the source: *.
SMILES,aSyn 5UTR act
COC(=O)c1ccc(NC(=O)C2CC3CCC2C3)cc1 (configuration not stated),-193.9*
CCOC(=O)C(C)n1cnc2c(cnn2-c2ccc(Cl)cc2)c1=O (configuration not stated),-135.3*
N/C(=N\OC(=O)c1ccc([N+](=O)[O-])cc1Cl)c1ccccn1,68.9
COc1cc(SC)ccc1C(=O)OCC(=O)N1CCCC1,-73.8*
Nc1nc(-c2ccc(Oc3ccccc3)cc2)cs1,-122.7*
Clc1ccc(-c2cnc(Oc3ccccc3)nc2)cc1,-215.6*
C=CCNC(=S)N/N=C/c1ccc(-c2ccc(OC)cc2)o1,-61.8*
CC1CCc2c(nc3sc4c(c3c2N)CCCC4)C1 (configuration not stated),-125.1*
N/C(=N\OC(=O)c1ccccc1)c1ccncc1,-121.6*
Cc1ccc(/C=N/Nc2nncc(-c3ccccc3)n2)o1,-99.1*
CCCOc1ccc(/C=C/C(=O)Nc2ccc([N+](=O)[O-])cc2)cc1,68.0
COCc1cc(C)nc(SCC(=O)Nc2nc(C)cs2)c1C#N,55.1
CC(C)(C)c1ccc(C(=O)NC(=S)Nn2cnnc2)cc1,-76.3*
CCCNC(=O)c1cccc(COc2ccccc2OC)c1,-106.9*
CCSc1nnc(Nc2ccc(C)cc2)s1,-160.6*
Clc1ccc(COc2ccccc2-c2ccnc3ncnn23)cc1,-75.0*
COc1cc2cc(-c3ccc(OC)c(OC)c3C)nc(N)c2cc1OC,95.5
COc1ccc(/C(O)=C2/C(=O)C(=O)N(c3ccccn3)C2c2ccc(C(C)C)cc2)cc1 (configuration not stated),-121.8*
COc1ccc(N/C=C\C(=O)c2ccc(Br)cc2)cc1OC,-107.8*
COC(=O)c1ccc(-c2nc(-c3ccc(Br)o3)no2)cc1,-108.3*
CC(/C=N/NC(=O)c1cc(-c2ccncc2)nc2ccccc12)=C\c1ccco1,86.1
CN1CCSc2ccc(C(=O)Nc3cccc(F)c3)cc21,-133.6*
Cc1ccc2nc(-c3ccc(N4C(=NC(=O)CCC(=O)O)SC5CS(=O)(=O)CC54)cc3)sc2c1 (configuration not stated),-91.9*
CC(C)(C)c1ccc(C(=O)Nc2cccc3c(=O)[nH][nH]c(=O)c23)cc1,-68.1*
COc1cc(OC)c(NC(=O)c2ccccc2F)cc1Cl,-121.8*
SMILES,aSyn 5UTR act
Cc1nc(-c2ccc(C(=O)Nc3ccc(F)cc3)cc2)cs1,-108.6*
COc1cccc(Nc2ncnc3c2cnn3-c2cccc(C)c2)c1,-137.1*
COc1ccc(-c2cc(=O)c3c(O)c(OC)c(O)cc3o2)cc1,70.2
O=c1c2[nH]c3ccccc3c2ncn1C1CCCCC1,-91.2*
Nc1nc(-c2ccc(Br)cc2)cs1,-98.8*
O=C(CSc1ccccn1)Nc1nc2ccccc2s1,-62.6*
CCCOc1ccc(NC(=O)c2cc3cc(C)ccc3[nH]2)cc1,-71.0*
O=C1CC(c2ccco2)CC(O)=C1C=Nc1cc(Cl)ccc1O (configuration not stated),-143.5*
CCOc1cnc(-c2ccc(OC)cc2)o1,-106.0*
CC(CNC(=O)c1ccccc1Cl)c1ccccc1 (configuration not stated),-111.2*
Oc1ccccc1N=Nc1nc(-c2ccccc2)c(-c2ccccc2)[nH]1,107.2
CC(=O)Nc1cccc(Oc2ccc(-c3noc(C)n3)cc2)c1,-193.6*
Nc1nc2ccc(OC(F)(F)F)cc2s1,-74.4*
CCOc1cc(/C=N\NC(N)=O)cc(Br)c1OC(C)C,61.8
Nc1c(-c2ccccc2)cnn1-c1cccc([N+](=O)[O-])c1,-92.2*
COc1ccc(-c2nnc(SCCc3ccccc3)n2N)cc1,-82.5*
COc1cccc(OCc2cc(C(=O)NC3CCOCC3)no2)c1,-138.7*
COc1ccc(C(=O)NNC(=S)NC(=O)C(C)(C)C)cc1,59.7
CCOC(=O)CSc1nc2cc(C)cc(C)c2cc1C#N,-194.6*
O=C(/C=C/c1cc2ccccc2o1)c1ccccc1O,-161.2*
Cc1ccc(/C=C/C(=O)Nc2ncc(C)s2)o1,-206.7*
NNc1nc(-c2ccccc2)cs1,-91.7*
Cc1cc(C(=O)NCCC2=CCCCC2)c(C)o1,-122.7*
CCCCCCCC(=O)Nc1ccc(C(=O)N/N=C/c2cccc([N+](=O)[O-])c2)cc1,76.2
Cc1cc(C(=O)COc2cccnc2[N+](=O)[O-])c(C)n1-c1ccccc1,99.8
SMILES,aSyn 5UTR act
Cn1cnc2cc(NCc3ccc(Cl)cc3)ccc21,-101.1*
CC(=O)Oc1ccc(Cl)cc1/C=C/c1cc(OC(C)=O)c2ccccc2n1,-137.7*
Cc1ccc(S(=O)(=O)/N=C(/NC(=S)Nc2ccccc2)c2ccccc2)cc1,-126.4*
Fc1cccc(/C=N/N=C/c2cccc(F)c2)c1,-62.1*
Nc1nnc(/C=C/c2ccccc2Cl)s1,-81.3*
Cn1c(SCc2ccccc2)nnc1-c1ccc(O)cc1,-76.2*
Cc1ccc2nc(NC(=O)CCn3cccc3)sc2c1,-115.4*
O=C1NC(c2ccccn2)Nc2sc3c(c21)CCC3 (configuration not stated),-123.6*
O=C(Nc1sc2c(c1C(=O)O)CCC2)c1ccco1,-61.8*
Cn1c(SCc2ccccc2)nnc1-c1cccs1,-146.8*
CCSc1nnc(-c2c[nH]c3ccccc23)o1,-103.9*
Oc1oc(-c2ccccc2)nc1/C=N/c1ccccn1,-86.1*
O=c1c2ccccc2nc2c3ccccc3cnn12,-171.9*
CCOc1ccc(NC2=C(Cl)C(=O)N(Cc3ccccc3)C2=O)cc1,-119.1*
CCCCc1c(C)nn(-c2nnc3c4ccccc4n(C)c3n2)c1C,-95.6*
COc1ccc(/C=N/Nc2ccc(C(=O)O)cc2)c(OC)c1OC,-118.3*
COc1ccccc1OCCNC(=O)c1ccc(Br)cc1,-106.2*
CNC(=O)C1CCN(S(=O)(=O)c2c(C)noc2/C=C/c2ccccc2F)CC1,-69.2*
O=C1Nc2ccccc2S/C1=C\C(=O)N1CCCC1,-139.9*
O=C(O)CCc1ccc(S(=O)(=O)Nc2ccccc2C(=O)NCCc2ccccc2)cc1,-117.8*
COc1ccc2c(c1)Cc1sc(NC(=O)c3cccs3)nc1-2,-242.4*
CCOc1ccc(/C=C/C(=O)c2c(O)cc(C)oc2=O)cc1,-181.9*
O=C(N/N=C/c1sc2ccccc2c1O)c1ccccc1,81.5
CC(C)c1ccc(OCc2ccc(C(=O)NN3CCN(C)CC3)o2)cc1,-134.4*
Cc1ccc(C(=O)NCCc2ccncc2)cc1,-113.8*
SMILES,aSyn 5UTR act
Oc1ccc(-c2csc(-c3c[nH]c4ccccc34)n2)c(O)c1,-323.1*
COc1cccc(COc2ccc3c(C)c(Cc4ccccc4)c(=O)oc3c2)c1,-66.9*
CCOC(=O)c1ccc(N=c2scc(C)n2CC)cc1,-91.0*
Cc1ccc(Nc2nc(-c3ccc(O)c(O)c3)cs2)nc1,-216.3*
CC(C)CCNc1nc(N)c([N+](=O)[O-])c(NCC2CCCO2)n1 (configuration not stated),61.6
Nc1oc2ccccc2c(=O)c1-c1ccc2c(c1)OCO2,-74.6*
CC(=O)Nc1ccc(Nc2ncnc3c2cnn3-c2ccccc2)cc1,-110.0*
CN(C)c1ccc(C(=O)/C=C/c2ccco2)cc1,-226.3*
Cc1cccc(NC(=O)Nc2ccccn2)c1C,-70.6*
O=C(/C(C=Nc1cccc(C(F)(F)F)c1)=C(/O)c1ccco1)C(F)(F)F,-193.8*
CCCSc1nnc(NC(=O)c2ccco2)s1,-80.8*
O=C1OC(c2ccccc2)/C(=C(/O)c2ccccc2)C1=O (configuration not stated),-63.7*

# High-throughput results from PubChem BioAssay.
